HT1080 IDH1KD tx: kills HT-1080 cells with IDH1 knockdown; Potency, µM (top dose mostly 46.1 µM), inactives show at the highest dose activity, negative = toxicity, hits mostly cytotoxic; HT-1080 IDH1 knockdown viability, ATP luminescence, 48 h; AID 686971; actives 2% (n = 360,000);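 further: 0% = DMSO wells and -100% = cell-free medium wells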
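Luminescent ATP read-out (CellTiter-Glo, 10 min at room temperature) after 48 h compound exposure at 37 °C gave viability of IDH1-knockdown HT-1080 cells. Activity was normalised to DMSO and cell-free wells, then fitted as concentration-response curves.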
DT40 TDP1 no CPT: qHTS for Inhibitors of human tyrosyl-DNA phosphodiesterase 1 (TDP1): qHTS in cells in absence of CPT; Potency, µM (titrated, usually from 46.2 µM), without a hit: at the top dose activity change, negative = growth inhibition, hits mostly inhibitors; DT40 Tdp1-/- hTDP1 cells, no CPT, ATP luminescence, 48 h; actives 15% (n = 420,000); further: on the % scale 0 is the no-effect control and ±100 the full control effect; nearly all actives have a fitted effect of over 55% in size
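Cells were dispensed at 400 per well, compounds added by pin tool, plates incubated ≥48 hr at 37 °C, then CellTiter-Glo added for 30 min at room temperature before luminescence reading. Line: DT40 Tdp1-/- complemented with hTDP1; camptothecin omitted.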
TGFb inhibitor: TGF-b pathway inhibition; HepG2 CAGA-GFP TGF-b/SMAD3 reporter, GFP fluorescence, 18 h; TGF-beta stimulated, 500 pg/mL final; Potency, µM (series often up to 46.1 µM), for inactives: at the highest dose activity, negative = inhibition, most hits filed as inhibitors; actives 1.2% (n = 410,000); further: on the % scale 0 is the no-effect control and ±100 the full control effect; nearly all actives have a fitted effect of over 65% in size
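First, reporter cells (HEPG2 CAGA-GFP) rested 2 h at 37 degrees C. Next, compounds were pinned in and TGF-beta added to 500 pg/mL final. After 18 h, GFP was imaged per cell and summed per well.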
DT40 TDP1 CPT: DT40-hTDP1 cell growth loss with CPT; chicken DT40 Tdp1-/-;hTDP1 cells + 20 nM CPT, ATP luminescence, 48 h; Potency, µM (series often up to 46.2 µM), inactives show top-dose activity change, negative = growth inhibition, usual class: inhibitors; actives 12% (n = 420,000); AID 686979; further: on the % scale 0 is the no-effect control and ±100 the full control effect; nearly all actives have a fitted effect of over 55% in size
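Cell growth measured by CellTiter-Glo luminescence after a minimum 48 h, 37 C compound exposure with 20 nM CPT in Tdp1-knockout DT40 cells stably expressing hTDP1, seeded 400/well; qHTS titration format.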
HepG2 viability: kills HepG2 cells in TGF-b inhibitor counter-screen. HepG2 CAGA-GFP viability, ATP luminescence, 18 h. Potency, µM (doses to about 46.1 µM), inactives show at the top dose activity change, negative = cytotoxicity, hits mostly cytotoxic. actives 0.76% (n = 410,000)
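CellTiter-Glo luminescence gave cytotoxicity after 18 hours at 37 degrees C. The cells were HepG2 CAGA-GFP in 1% FBS DMEM, stimulated with 500 pg/mL TGF-beta after compound addition. %Activity was normalised to no-cell wells (complete cell-killing) and DMSO (no toxicity), and curves were fitted and classified.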
HT1080NT lethal: kills 2HG-producing HT-1080-NT fibrosarcoma cells. HT-1080-NT fibrosarcoma viability, CellTiter-Glo ATP luminescence, 48 h. Potency, µM (series often up to 46.1 µM), for the others: top-dose activity, negative = less viability, hits mostly cytotoxic. actives 1.6% (n = 360,000). AID 686970;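 further: NT is the 2HG producing partner of a matched IDH1 knockdown line; 0% = DMSO-treated cells and -100% = media-only wells without cells; nearly all actives have a fitted effect of over 55% in size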
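HT-1080-NT fibrosarcoma cells (2HG-overproducing), 750 cells/well in RPMI with 5% FBS, dosed after 2 h and incubated 48 h at 37C. CellTiter-Glo luminescence normalized to DMSO and no-cell wells; concentration-response curves fitted and classed.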
Numbers without * were called inactive; ? = inconclusive; / = no result given. An excerpt weighted towards active compounds, which were near 17% of everything screened. The call rests on the fitted dose curve; in most records, active means well fitted curve in the direction sought with a large enough effect; inconclusive means small, poorly fitted or top-dose-only effect, or another doubt; inactive means no such curve, though single readings can be large; an effect the other way counts as inactive or inconclusive. Potency means the concentration at half of the fitted maximal effect.

SMILES	HT1080 IDH1KD tx	DT40 TDP1 no CPT	TGFb inhibitor	DT40 TDP1 CPT	HepG2 viability	HT1080NT lethal
CCOc1ccc(CNC(=O)C2CCN(Cc3cc4ccccc4n3Cc3ccccc3C)CC2)cc1	/	23.1µM*	6.1%	13µM*	4.6%	/
Clc1cc2cccnc2c2ccccc12	10.7%	-2.8%	-1.1%	-2.1%	12.4%	7.7%
CC1=C(C(=O)Nc2cccnc2)C(c2ccccc2)n2nc(SCc3ccccc3)nc2N1 (stereo unspecified)	/	-22.9%	5.6%	-24.3%	2.8%	/
Cc1cccc(Cn2cnc3c(nnn3Cc3ccccc3F)c2=O)c1	-26.1%	28.2µM*	-11.9%	?	8.8%	-0.6%
Cc1ccc2ncnc(Oc3ncccc3[N+](=O)[O-])c2c1	-5.8%	6.51µM*	?	5.8µM*	-71.6%	-5.1%
CCN1C(=O)c2cccc3cccc1c23	1.0%	?	?	29.1µM*	-1.9%	1.6%
O=C(NCCc1ccccn1)C1CCN(S(=O)(=O)c2ccc3ccccc3c2)CC1	2.2%	-9.9%	-7.1%	-22.3%	-10.9%	1.4%
CCCC(=O)N1CCC1(C)C(=O)Nc1ccc(OC)c(OC)c1 (stereo unspecified)	?	0.6%	-6.3%	-7.8%	-1.2%	?
O=[N+]([O-])c1cc(Cl)ccc1N1CCCC1	7.0%	-36.2%	-2.1%	-9.6%	-9.6%	0.2%
O=C(Nc1ccc(F)cc1F)N1CCCN(c2ccc(C(F)(F)F)cn2)CC1	13µM*	?	-10.4%	?	-28.5%	?
COc1ccc(-c2noc(Cc3ccc(Cl)cc3)n2)cc1OC	-14.1%	?	-21.1%	10.3µM*	-29.2%	2.9%
Cc1nn(C)c(=S)n1-c1ccc(Cl)cc1	2.2%	-10.5%	6.1%	-8.6%	0.2%	10.6%
CCO/C(=C/c1sc2ccc(OC)cc2[n+]1CCCS(=O)(=O)[O-])CC	-0.2%	3.5%	-4.8%	3.6%	-0.7%	1.1%
COc1ccc(-c2cc(OC(=O)c3cccc(Cl)c3)c3c(C)oc(C)c3c(=O)c2)cc1	/	?	63.1%	25.9µM*	-1.1%	/
CC1(C)CC(=O)C=C(c2n[nH]nc2C2CCCCC2)C1	3.5%	-10.8%	-6.4%	-1.4%	-22.2%	10.0%
O=c1cccc2n1Cc1cc3ccccc3nc1-2	-0.3%	?	-9.6%	?	-21.1%	-4.1%
Cc1cccc(C(=O)Nc2sc3c(c2C(=O)N2CCCCC2)CCC(C)C3)c1 (stereo unspecified)	/	?	1.1%	?	-1.5%	/
Cc1ccc2c(c1)c1c3n2CCN(CCC#N)C3CCC1 (stereo unspecified)	-0.4%	-12.0%	-1.4%	?	-33.9%	4.3%
CC(=O)c1ccccc1OC(=O)CCN1C(=O)c2ccccc2C1=O	1.5%	-12.9%	14.5%	5.3%	18.0%	0.8%
COc1cc2cc(C(=O)Nc3ccccc3)c(N)nc2cc1OC	6.7%	20.6µM*	17.4%	?	12.3%	4.6%
O=C(Cc1cccc2ccccc12)NNC(=O)Nc1cccc(Cl)c1	?	-25.1%	2.9%	-9.5%	-22.4%	16.4µM*
O=C(C1=C[C@@H](c2ccc(Br)cc2)C[C@@H](OCCCCO)O1)N1CCN(Cc2ccccc2)CC1	-24.7%	5.8µM*	-21.1%	6.51µM*	-6.3%	-20.3%
CCCCCCCCCCCCCCCCOCCOCCOCCOCCOCCOCCOCCOCCOCCOCCOCCOCCOCCOCCOCCOCCOCCOCCOCCOCCO	/	7.5µM*	/	23.7µM*	/	/
Nc1nc(N)c(N=O)c(Nc2ccc(Cl)c(Cl)c2)n1	?	7.31µM*	/	4.11µM*	/	?
COC(=O)[C@]1(C)N[C@H](CN(C)S(=O)(=O)c2ccc(C(F)(F)F)cc2)[C@@H]2C(=O)N(C)C(=O)[C@@H]21	10.3%	14.6%	-13.4%	1.6%	4.9%	11.7%
SMILES	HT1080 IDH1KD tx	DT40 TDP1 no CPT	TGFb inhibitor	DT40 TDP1 CPT	HepG2 viability	HT1080NT lethal
O=C(CSc1nnc(-c2ccccc2)c(-c2ccccc2)n1)N1CCc2ccccc21	6.1%	?	-1.7%	15.8µM*	-1.8%	0.6%
O=C(COC(=O)c1cccc(C(=O)OCC(=O)c2ccc(Br)cc2)n1)c1ccc(Br)cc1	-0.6%	?	-8.9%	16.4µM*	2.8%	2.5%
C=C(C)Cn1c2ccc(NC(=O)CCOCC)cc2c(=O)n1C	25.6%	-3.8%	14.5%	13.9%	0.1%	?
COc1cc2c(-c3ccc(C)cc3)nc3c(c(C)nn3-c3ccccc3)c2cc1OC	/	1.6%	-2.8%	1.4%	-0.9%	/
CC(C)(C)Cc1c(-c2ccc(F)cc2)nc2ccc(Br)cn12	3.5%	16.4µM*	?	?	-42.7%	-1.5%
O=C(Nc1ccc(Cl)cc1)Nc1ccc2c(c1)N1CCN=C1S2	32.6µM*	20.6µM*	-14.2%	23.1µM*	-34.5%	20.6µM*
CCc1cccc(C)c1NS(=O)(=O)c1ccc(-n2cccn2)cc1	/	25.9µM*	?	16.4µM*	-23.2%	/
CCOC(=O)Cc1csc(SCC(=O)N(CC(C)C)c2c(N)n(Cc3ccccc3)c(=O)[nH]c2=O)n1	1.5%	0.9%	12.5%	2.2%	-1.4%	4.1%
O=C(COC(=O)CCC1CCCC1)Nc1ccc(F)cc1Cl	0.8%	5.4%	19.4%	-10.4%	9.9%	2.2%
C[C@H](CO)N1C[C@H](C)[C@@H](CN(C)S(=O)(=O)c2ccc(F)cc2)Oc2ccc(NC(=O)Nc3ccc(C(F)(F)F)cc3)cc2C1=O	?	?	?	?	-35.9%	?
O=C1C=C(c2cc3ccccc3s2)C[C@@H](c2ccc(F)cc2)C1	15.3%	?	3.1%	?	-3.9%	15.6%
COc1ccccc1NC(=O)CNc1ccc(F)c(Cl)c1	?	-24.4%	0.3%	-13.0%	1.4%	-25.4%
O=C(CCNC(=O)c1ccco1)NCCN1C(=O)S/C(=C\c2ccc(F)cc2)C1=O	-6.7%	?	8.8%	?	-22.5%	-1.5%
COc1ccccc1C(=O)COC(=O)c1ccccc1O	12.0%	-10.3%	1.1%	-14.2%	-13.7%	9.4%
O=Nc1c(O)n(Cc2ccc(Cl)cc2Cl)c2ccccc12	?	-27.4%	?	-16.4%	5.01µM*	?
COCCNC(=S)Nc1cccc2cnccc12	9.0%	3.6%	-9.7%	-24.0%	-0.9%	8.0%
COc1ccc(-c2noc(CSc3nnc(-c4ccncc4)n3-c3ccccc3)n2)cc1	/	23.1µM*	?	16.4µM*	-20.3%	/
